Out of some 5,500 compounds screened, about 2,000 (36%) were called active. Roughly 18% stayed inconclusive and do not appear here. Rule as the data show it: active = normalized growth mostly below about 0.91 (no sharp cut-off); inconclusive = no clear call, values can overlap the other calls; inactive = mostly above about 0.92. The list shows a part of the results.
Test: chemical genetic growth profiling, strain panel (AID 1159580);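 also: tested at 20 µM; growth read once vehicle control cultures reached saturation at 30 °C; 1 = growth at the plate median or of vehicle wells; lower values mean less growth of the strain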
Details: S. cerevisiae deletion strains, growth OD

Measured: normalized growth

O=C(O)COc1ccc(Cl)cc1Cl
inactive: locus YAL013W, strain DEP1, hits give low values 1.01 | locus YAL021C, strain ccr4, hits give low values 0.997 | locus YAL026C, strain drs2, hits give low values 1.01 | locus YAL030W, strain snc1, hits give low values 0.988 | locus YBL061C, strain skt5, hits give low values 0.997 | locus YBR009C, strain hhf1, hits give low values 0.992 | locus YBR021W, strain FUR4, hits give low values 1 | locus YBR023C, strain chs3, hits give low values 0.992 | locus YBR171W, strain sec66, hits give low values 1 | locus YBR229C, strain ROT2, hits give low values 0.999 | locus YBR231C, strain swc5, hits give low values 0.989 | locus YBR279W, strain paf1, hits give low values 0.992 | locus YCL011C, strain gbp2, hits give low values 1 | locus YCL016C, strain dcc1, hits give low values 0.994 | locus YCL029C, strain bik1, hits give low values 1.03 | locus YCL061C, strain MRC1, hits give low values 0.995 | locus YCL069W, strain vba3, hits give low values 1 | locus YCR088W, strain abp1, hits give low values 1 | locus YDL005C, strain med2, hits give low values 0.992 | locus YDL035C, strain GPR1, hits give low values 1.03 | locus YDL040C, strain nat1, hits give low values 0.996 | locus YDL074C, strain BRE1, hits give low values 1.05 | locus YDL101C, strain DUN1, hits give low values 0.999 | locus YDL134C, strain PPH21, hits give low values 1.02 | locus YDL185W, strain tfp1, hits give low values 1.02 | locus YDL192W, strain arf1, hits give low values 1.02 | locus YDR001C, strain nth1, hits give low values 1 | locus YDR069C, strain doa4, hits give low values 0.986 | locus YDR101C, strain arx1, hits give low values 1.02 | locus YDR137W, strain rgp1, hits give low values 1.01 | locus YDR150W, strain NUM1, hits give low values 1.01 | locus YDR159W, strain sac3, hits give low values 0.982 | locus YDR162C, strain NBP2, hits give low values 1.01 | locus YDR195W, strain ref2 0.968 | locus YDR297W, strain sur2, hits give low values 1.01 | locus YDR318W, strain mcm21, hits give low values 1.03 | locus YDR334W, strain swr1, hits give low values 1 | locus YDR335W, strain msn5, hits give low values 0.998 | locus YDR388W, hits give low values 1.02 | locus YDR392W, strain spt3, hits give low values 1 | locus YDR502C, strain sam2, hits give low values 1.02 | locus YEL003W, strain gim4, hits give low values 0.995 | locus YEL037C, strain rad23, hits give low values 1.01 | locus YEL061C, strain CIN8 (second series), hits give low values 0.989 | locus YEL061C, strain CIN8, hits give low values 1 | locus YER015W, strain faa2, hits give low values 0.997 | locus YER016W, strain bim1, hits give low values 1 | locus YER110C, hits give low values 1.02 | locus YER111C, strain swi4, hits give low values 0.977 | locus YER155C, strain BEM2 (second series), hits give low values 1.01 | locus YER155C, strain BEM2, hits give low values 1.01 | locus YER167W, strain BCK2, hits give low values 1.02 | locus YFR010W, strain ubp6, hits give low values 0.998 | locus YGL078C, strain dbp3, hits give low values 1.02 | locus YGL086W, strain mad1, hits give low values 1.01 | locus YGL167C, strain pmr1, hits give low values 1 | locus YGL173C, strain kem1, hits give low values 0.984 | locus YGL227W, strain vid30, hits give low values 0.987 | locus YGL240W, strain doc1, hits give low values 0.982 | locus YGL248W, strain PDE1, hits give low values 1.03 | locus YGL253W, strain hxk2, hits give low values 0.995 | locus YGR078C, strain PAC10, hits give low values 1.02 | locus YGR135W, strain pre9, hits give low values 1.02 | locus YGR229C, strain SMI1, hits give low values 1.04 | locus YGR252W, strain gcn5, hits give low values 1.03 | locus YHR013C, strain ard1, hits give low values 0.995 | locus YHR027C, strain rpn1, hits give low values 0.994 | locus YHR030C, strain SLT2, hits give low values 0.999 | locus YHR079C, strain IRE1 (second series), hits give low values 1.03 | locus YHR094C, strain hxt1, hits give low values 1.01 | locus YHR129C, strain ARP1, hits give low values 1 | locus YHR142W, strain chs7, hits give low values 1.01 | locus YHR200W, strain rpn10, hits give low values 1.01 | locus YIL066C, strain RNR3, hits give low values 1.02 | locus YIL073C, strain SPO22, hits give low values 1.1 | locus YIL125W, strain kgd1, hits give low values 1.03 | locus YIR030C, strain dcg1, hits give low values 1.02 | locus YJL092W, strain hpr5, hits give low values 0.987 | locus YJL095W, strain BCK1 (second series), hits give low values 0.987 | locus YJL095W, strain BCK1, hits give low values 1.02 | locus YJL115W, strain asf1, hits give low values 1 | locus YJL129C, strain trk1, hits give low values 1.02 | locus YJL134W, strain LCB3, hits give low values 1 | locus YJL154C, strain vps35, hits give low values 1 | locus YJL164C, strain tpk1, hits give low values 1 | locus YJL166W, strain qcr8, hits give low values 0.992 | locus YJL168C, strain set2, hits give low values 1.02 | locus YJL187C, strain SWE1 (second series), hits give low values 1.01 | locus YJL187C, strain SWE1, hits give low values 1
